The source of these data is PubChem BioAssay (EPA / NIEHS).

One may read the AC50 as the concentration at which the activity in the assay is half-maximal.

Assay [1] deals with Nuclear respiratory factor 1 (Homo sapiens) (UniProt Q16656). The experiment in a line: ATG_NRF1_CIS: Attagene CIS-FACTORIAL HepG2 Assay for human Nuclear Respiratory Factor 1 (NRF1) Orphan Gene (AID 2282987). The following applies: HepG2 NRF1 cis-element reporter, Attagene multiplex; actives raise or lower the signal. Summed up: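 Human hepatoma HepG2 cells carrying transfected promoter-regulated reporter units were incubated with test chemicals for 24 h. Reporter transcripts were measured by RT-PCR plus capillary electrophoresis, and endpoints derived by bidirectional fitting with DMSO as baseline.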

Assay [2] in a line: ATG_NFI_CIS: Attagene CIS-FACTORIAL HepG2 Assay for human Nuclear Factor I (NFI) (AID 2282989). The conditions noted are these: HepG2 cis-regulatory reporter, NFI response element transcription; actives raise or lower the signal. The gist of the method: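 Endogenous TF activity in HepG2 cells transiently transfected with cis-element-driven multiplexed reporter units, read 24 h after dosing. Reporter mRNA quantified by RT-PCR, 6-FAM labelling, HpaI digestion and capillary electrophoresis; bidirectional fit versus DMSO.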

Assay [3] deals with Myc proto-oncogene protein (Homo sapiens) (UniProt P01106). The experiment in a line: ATG_Myc_CIS: Attagene CIS-FACTORIAL HepG2 Assay for human Myelocytomatosis (Myc) Proto-Oncogene Transcription Factor (AID 2282990). The following applies: HepG2, Attagene cis-reporter transcription factor activity; actives raise or lower the signal. Summed up:
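Cells of the HepG2 human liver line bear multiple cis-driven reporter transcription units. Reporter mRNA after 24 h exposure is reverse-transcribed, amplified, labelled and resolved by capillary electrophoresis, with gain- or loss-of-signal fitting relative to DMSO.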

Assay [4] in a line: ATG_NF_kB_CIS: Attagene CIS-FACTORIAL HepG2 Assay for human Nuclear Factor Kappa B (NF-kB) (AID 2282991). The conditions noted are these: HepG2 Attagene cis-factorial NF-kB reporter mRNA; actives raise or lower the signal. Summed up:
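Multiplexed cis-reporter assay in transiently transfected HepG2. 24 h treatment; RNA isolated, RT-PCR, labelled fragments resolved by CE. DMSO baseline.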

Assay [5] can be described thus: ATG_NRF2_ARE_CIS: Attagene CIS-FACTORIAL HepG2 Assay for human Nuclear Factor Erythroid 2 Related Factor 2 (NFR2) response to Antioxidant Response Elements (ARE) (AID 2282992).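 For AC50: reporter mRNA level measured by RT-PCR and capillary electrophoresis fluorescence.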 The conditions noted are these: HepG2 Attagene ARE/NRF2 reporter, transcription factor activity; actives raise or lower the signal. The gist of the method:
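Cis-factorial assay: transfected HepG2 reporter library, 24 h dosing, mRNA readout via RT-PCR/CE; DMSO-referenced bidirectional analysis.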

Assay [6] concerns the target Cellular tumor antigen p53 (Homo sapiens) (UniProt P04637). The experiment in a line: ATG_p53_CIS: Attagene CIS-FACTORIAL HepG2 Assay for human p53 Transcription Factor (AID 2282994). The following applies: HepG2 p53 cis-element reporter, Attagene mRNA; actives raise or lower the signal. Summed up: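 Using HepG2 hepatoma cells carrying cis-acting multiplexed reporters, mRNA induction is detected after a 24 h exposure. Gain- and loss-of-signal responses are fitted relative to DMSO-treated cells.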

Assay [7] in a line: BSK_3C_TissueFactor: BioMAP Diversity Plus: 3C Assay for Tissue Factor Biomarker Activity (AID 2282997). The conditions noted are these: BioMAP 3C HUVEC, tissue factor biomarker readout; actives raise or lower the signal. The gist of the method:
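Human vascular primary cells (umbilical vein endothelium) received test chemical; Tissue Factor was determined by ELISA at 24 h, and both gain and loss of signal versus DMSO were fitted.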

The nature of assay [8]: BSK_3C_uPAR: BioMAP Diversity Plus: 3C Assay for Urokinase-type plasminogen activator receptor (uPAR) Biomarker Activity (AID 2282998). The following applies: BioMAP 3C HUVEC, uPAR biomarker ELISA; actives raise or lower the signal. The gist of the method: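 Primary human umbilical vein endothelial cells, 3C system; surface uPAR measured by ELISA 24 h after dosing. Cytotoxicity via SRB total protein in parallel cultures; bidirectional fit against DMSO.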
Background: An ELISA detects its analyte on a solid surface through an enzyme-linked reagent.

Assay [9] is described as follows: BSK_4H_Eotaxin3: BioMAP Diversity Plus: 4H Assay for Eotaxin 3 Biomarker Activity (AID 2283000).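 For outcome: CCL26 protein level quantified by ELISA in parallel with SRB cytotoxicity check.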 The conditions noted are these: primary human endothelial cells (HUVEC); actives raise or lower the signal. Summed up: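 Readout is Eotaxin-3 (CCL26) level by ELISA in primary human umbilical vein endothelial cells harvested 24 h after chemical exposure; activity fitted in both directions against DMSO control.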

For assay [10], the target named is human Peroxisome Proliferator-activated Receptor alpha (PPARa), PPARA (gene 5465) (UniProt Q07869). Kind of assay: ATG_PPARa_TRANS: Attagene TRANS-FACTORIAL HepG2 Assay for human Peroxisome Proliferator-activated Receptor alpha (PPARa) (AID 2283001; active = hit-call score of the fitted dose curve at least 0.9, where 1 is the maximum). The gist of the method:
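Read-out is fluorescence of reporter cDNA fragments resolved by capillary electrophoresis after RT-PCR. Human HepG2 liver cells carried transfected PPARa-Gal4 chimera and GAL4-UAS reporter units, treated 24 h; activity scored as increase over DMSO.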

The target of assay [11] is human Peroxisome Proliferator-activated Receptor delta (PPARd), PPARD (gene 5467) (UniProt Q03181). The experiment in a line: ATG_PPARd_TRANS: Attagene TRANS-FACTORIAL HepG2 Assay for human Peroxisome Proliferator-activated Receptor delta (PPARd) (AID 2283002; active = hit-call score of the fitted dose curve at least 0.9, where 1 is the maximum). Summed up:
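Cell-based TRANS reporter: HepG2, transient MRTU transfection, 24 h exposure. Readout = reporter mRNA (RT-PCR/CE, 6-FAM). Gain-of-signal fit vs DMSO control.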

Read-out in assay [12]: Intercellular Adhesion Molecule 1 (ICAM1), ICAM1 (gene 3383)
The experiment in a line: BSK_3C_ICAM1: BioMAP Diversity Plus: 3C Assay for Intercellular Adhesion Molecule 1 (ICAM1) Biomarker Activity (AID 2283003). The conditions noted are these: primary human endothelial cells (HUVEC); actives raise or lower the signal. The gist of the method:
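HUVEC primary cells stimulated under 3C conditions; ICAM1 measured by ELISA 24 h after compound dosing. Curves fitted bidirectionally against the DMSO baseline. Overt cytotoxicity checked by SRB staining of parallel cultures.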

Assay [13] is described as follows: BSK_3C_Proliferation: Cell Proliferation Assessment in the BioMAP Diversity Plus: 3C Assay (AID 2283006).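 For AC50: potency may reflect either rise or fall in cell number versus DMSO.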 The following applies: primary human endothelial cells (HUVEC). The gist of the method: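 Subconfluent HUVEC (3C system) cultured with chemical; relative cell number read at 48 h by sulforhodamine B total-protein staining (0.1% SRB after 10% TCA fixation, 560 nm). Bidirectional fit relative to DMSO.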

Assay [14] deals with Peroxisome proliferator-activated receptor gamma (Homo sapiens) (UniProt P37231). The experiment in a line: ATG_PPARg_TRANS: Attagene TRANS-FACTORIAL HepG2 Assay for human Peroxisome Proliferator-activated Receptor-gamma (PPARg) (AID 2283007; active = hit-call score of the fitted dose curve at least 0.9, where 1 is the maximum). The gist of the method: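 Human hepatoma HepG2, transient MRTU transfection, 24 h treatment. mRNA reporter signal by RT-PCR plus capillary electrophoresis, fluorescence detection; fitted for increase over DMSO negative control.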

For assay [15], the target named is Nuclear receptor subfamily 1 group I member 2 (Homo sapiens) (UniProt O75469). Kind of assay: ATG_PXR_TRANS: Attagene TRANS-FACTORIAL HepG2 Assay for human Pregnane X Receptor (PXR) (AID 2283008; active = hit-call score of the fitted dose curve at least 0.9, where 1 is the maximum). Summed up: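 Fluorescence intensity of FAM-labelled, HpaI-digested reporter amplicons, separated by capillary electrophoresis, quantifies induction. HepG2 cells with PXR-Gal4 trans-reporter system were exposed 24 h; DMSO defines baseline.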

For assay [16], the target named is human Retinoic Acid Receptor gamma (RARg), RARG (gene 5916) (UniProt P13631). The experiment in a line: ATG_RARg_TRANS: Attagene TRANS-FACTORIAL HepG2 Assay for human Retinoic Acid Receptor gamma (RARg) (AID 2283009; active = hit-call score of the fitted dose curve at least 0.9, where 1 is the maximum). Summed up: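 HepG2 transiently transfected with GAL4-UAS reporter units and chimeric NR-Gal4 constructs; 24 h compound exposure. Reporter mRNA quantified by RT-PCR, FAM labeling, HpaI digestion and capillary electrophoresis; gain-of-signal versus DMSO.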

The target of assay [17] is human Retinoic Acid Receptor beta (RARb), RARB (gene 5915) (UniProt P10826). Kind of assay: ATG_RARb_TRANS: Attagene TRANS-FACTORIAL HepG2 Assay for human Retinoic Acid Receptor beta (AID 2283004; active = hit-call score of the fitted dose curve at least 0.9, where 1 is the maximum). The gist of the method: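 Readout is reporter mRNA induction: RNA reverse-transcribed, PCR-amplified, FAM-labelled, HpaI-cut and resolved by capillary electrophoresis. Transiently transfected HepG2 cells carrying exogenous NR–Gal4 chimeras were dosed for 24 h; activity fitted upward relative to DMSO.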

The target in assay [18] is Retinoic acid receptor alpha (Homo sapiens) (UniProt P10276). The experiment in a line: ATG_RARa_TRANS: Attagene TRANS-FACTORIAL HepG2 Assay for human Retinoic Acid Receptor alpha (RARa) (AID 2283005; active = hit-call score of the fitted dose curve at least 0.9, where 1 is the maximum). The gist of the method: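 Reporter transcripts, measured by RT-PCR with fluorescent labeling and capillary electrophoresis after 24 h dosing, reflect activity of an exogenous human RARa–GAL4 fusion in transiently transfected HepG2. Fitted for increase relative to DMSO.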

Assay [19] in a line: ATG_Oct_MLP_CIS: Attagene CIS-FACTORIAL HepG2 Assay for human Octamer-Binding Transcription Factor (Oct) (AID 2282993). The conditions noted are these: HepG2 Attagene cis-factorial Oct reporter, mRNA; actives raise or lower the signal. The gist of the method:
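HepG2 cells transiently transfected with cis-element-driven reporter transcription units (endogenous TF activity); 24 h compound exposure. Reporter mRNA quantified by RT-PCR, 6-FAM labelling, HpaI digestion and capillary electrophoresis; bidirectional fit versus DMSO baseline.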

A short description of assay [20]: BSK_3C_VCAM1: BioMAP Diversity Plus: 3C Assay for Vascular cell adhesion molecule 1 (VCAM1) Biomarker Activity (AID 2282999). The following applies: BioMAP 3C HUVEC, VCAM1 ELISA, cytokine-stimulated; actives raise or lower the signal. The gist of the method:
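Endothelial cells from human umbilical vein are treated with test chemical. At 24 h, VCAM-1 is measured by ELISA, and responses in either direction are fitted relative to DMSO.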

Where “and” joins values, the source holds several entries; their conditions need not be identical. Equal entries are not always repeated. Results filed as inconclusive are left out. A structure can be active in one record and inactive in another. Calls of active or inactive are those of the source. Rule for the calls, unless noted: active = hit-call score of the fitted dose curve at least 0.9, where 1 is the maximum; inactive = score below 0.9.

Sequence of Nuclear respiratory factor 1 (Homo sapiens) (Q16656 whole entry, looked up): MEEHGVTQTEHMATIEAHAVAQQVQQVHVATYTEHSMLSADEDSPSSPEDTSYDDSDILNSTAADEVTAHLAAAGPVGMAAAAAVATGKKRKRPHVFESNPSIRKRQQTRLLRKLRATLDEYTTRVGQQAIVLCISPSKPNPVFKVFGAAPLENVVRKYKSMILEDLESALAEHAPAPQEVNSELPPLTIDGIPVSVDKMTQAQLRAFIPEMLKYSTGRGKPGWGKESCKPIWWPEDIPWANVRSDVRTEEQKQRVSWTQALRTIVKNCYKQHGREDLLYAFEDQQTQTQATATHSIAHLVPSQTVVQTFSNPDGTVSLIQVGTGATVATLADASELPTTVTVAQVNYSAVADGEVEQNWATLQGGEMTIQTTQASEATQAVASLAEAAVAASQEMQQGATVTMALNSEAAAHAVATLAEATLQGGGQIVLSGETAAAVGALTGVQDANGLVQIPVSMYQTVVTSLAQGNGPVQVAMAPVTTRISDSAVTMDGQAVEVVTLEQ
Sequence of Peroxisome proliferator-activated receptor gamma (Homo sapiens) (P37231 whole entry, looked up): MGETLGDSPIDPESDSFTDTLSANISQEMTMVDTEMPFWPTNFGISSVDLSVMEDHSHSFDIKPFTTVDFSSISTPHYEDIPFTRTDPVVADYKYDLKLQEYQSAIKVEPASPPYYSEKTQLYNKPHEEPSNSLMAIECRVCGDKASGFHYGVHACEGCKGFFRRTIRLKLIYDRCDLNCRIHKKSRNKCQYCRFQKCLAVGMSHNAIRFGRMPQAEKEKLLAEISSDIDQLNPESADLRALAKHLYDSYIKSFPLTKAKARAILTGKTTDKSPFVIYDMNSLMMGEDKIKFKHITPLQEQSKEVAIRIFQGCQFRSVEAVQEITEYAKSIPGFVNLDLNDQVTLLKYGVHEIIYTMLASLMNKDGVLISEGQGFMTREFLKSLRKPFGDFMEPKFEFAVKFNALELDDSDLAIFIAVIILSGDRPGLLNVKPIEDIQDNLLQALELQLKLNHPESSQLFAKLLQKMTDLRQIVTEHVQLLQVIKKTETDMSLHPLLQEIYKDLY
Sequence of human Retinoic Acid Receptor beta (RARb), RARB (gene 5915) (P10826 whole entry, looked up, the tested form may be a part): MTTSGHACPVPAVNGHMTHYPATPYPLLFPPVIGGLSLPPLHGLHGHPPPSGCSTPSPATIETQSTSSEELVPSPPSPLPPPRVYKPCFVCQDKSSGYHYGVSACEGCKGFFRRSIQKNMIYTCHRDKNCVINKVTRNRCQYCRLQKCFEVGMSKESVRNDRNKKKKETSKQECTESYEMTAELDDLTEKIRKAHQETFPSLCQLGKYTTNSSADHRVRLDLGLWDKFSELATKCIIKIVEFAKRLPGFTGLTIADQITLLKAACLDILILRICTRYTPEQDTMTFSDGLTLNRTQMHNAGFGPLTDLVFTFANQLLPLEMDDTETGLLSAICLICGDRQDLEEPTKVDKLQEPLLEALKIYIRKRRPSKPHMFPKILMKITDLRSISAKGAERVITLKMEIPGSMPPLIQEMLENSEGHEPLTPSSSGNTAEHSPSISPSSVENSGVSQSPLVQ
Sequence of Myc proto-oncogene protein (Homo sapiens) (P01106 whole entry, looked up): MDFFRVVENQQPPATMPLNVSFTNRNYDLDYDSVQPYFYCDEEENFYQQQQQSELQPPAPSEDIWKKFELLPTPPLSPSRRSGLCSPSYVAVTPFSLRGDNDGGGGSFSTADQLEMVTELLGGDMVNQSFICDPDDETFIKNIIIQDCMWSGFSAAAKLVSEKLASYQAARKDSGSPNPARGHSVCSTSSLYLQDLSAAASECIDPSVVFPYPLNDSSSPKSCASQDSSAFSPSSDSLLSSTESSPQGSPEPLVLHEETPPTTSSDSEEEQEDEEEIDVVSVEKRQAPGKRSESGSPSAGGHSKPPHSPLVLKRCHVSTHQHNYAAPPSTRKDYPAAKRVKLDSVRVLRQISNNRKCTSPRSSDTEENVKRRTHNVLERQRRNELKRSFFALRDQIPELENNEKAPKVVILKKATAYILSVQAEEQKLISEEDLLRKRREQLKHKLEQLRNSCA
Sequence of human Peroxisome Proliferator-activated Receptor delta (PPARd), PPARD (gene 5467) (Q03181 whole entry, looked up): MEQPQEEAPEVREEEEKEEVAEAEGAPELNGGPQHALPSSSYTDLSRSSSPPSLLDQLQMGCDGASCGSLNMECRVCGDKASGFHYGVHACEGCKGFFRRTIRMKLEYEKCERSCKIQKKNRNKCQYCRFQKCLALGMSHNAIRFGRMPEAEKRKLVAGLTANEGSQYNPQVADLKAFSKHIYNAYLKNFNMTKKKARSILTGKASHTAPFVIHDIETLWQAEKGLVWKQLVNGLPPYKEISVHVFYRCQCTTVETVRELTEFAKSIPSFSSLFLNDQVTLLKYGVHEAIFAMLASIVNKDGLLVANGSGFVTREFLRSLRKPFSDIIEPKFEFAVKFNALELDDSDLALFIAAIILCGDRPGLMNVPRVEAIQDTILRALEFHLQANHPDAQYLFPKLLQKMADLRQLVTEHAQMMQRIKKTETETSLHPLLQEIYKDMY
Sequence of Cellular tumor antigen p53 (Homo sapiens) (P04637 whole entry, looked up): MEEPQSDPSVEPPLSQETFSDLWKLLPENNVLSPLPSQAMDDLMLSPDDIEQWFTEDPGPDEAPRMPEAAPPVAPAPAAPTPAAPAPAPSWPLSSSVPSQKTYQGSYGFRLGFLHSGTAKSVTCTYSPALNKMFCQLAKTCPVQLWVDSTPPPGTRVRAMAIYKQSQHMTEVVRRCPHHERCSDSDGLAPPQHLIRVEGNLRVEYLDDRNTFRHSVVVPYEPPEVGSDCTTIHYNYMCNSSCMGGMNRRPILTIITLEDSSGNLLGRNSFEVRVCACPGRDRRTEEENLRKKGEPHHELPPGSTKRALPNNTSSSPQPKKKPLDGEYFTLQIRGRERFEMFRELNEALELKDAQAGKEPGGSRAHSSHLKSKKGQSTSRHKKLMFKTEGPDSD
Sequence of human Retinoic Acid Receptor gamma (RARg), RARG (gene 5916) (P13631 whole entry, looked up, the tested form may be a part): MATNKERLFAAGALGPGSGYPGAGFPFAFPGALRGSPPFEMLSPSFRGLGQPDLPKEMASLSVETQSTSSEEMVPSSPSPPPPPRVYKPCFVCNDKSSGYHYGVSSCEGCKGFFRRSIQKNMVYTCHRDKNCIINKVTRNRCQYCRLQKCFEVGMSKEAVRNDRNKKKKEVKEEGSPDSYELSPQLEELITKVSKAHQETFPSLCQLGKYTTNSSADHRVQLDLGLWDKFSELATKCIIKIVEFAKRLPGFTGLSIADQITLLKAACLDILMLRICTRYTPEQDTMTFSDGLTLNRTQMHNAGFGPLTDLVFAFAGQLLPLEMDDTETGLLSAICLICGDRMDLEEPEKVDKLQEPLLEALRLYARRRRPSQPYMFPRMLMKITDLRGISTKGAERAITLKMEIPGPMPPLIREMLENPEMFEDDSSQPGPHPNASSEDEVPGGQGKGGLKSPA
Sequence of Nuclear receptor subfamily 1 group I member 2 (Homo sapiens) (O75469 whole entry, looked up, the tested form may be a part): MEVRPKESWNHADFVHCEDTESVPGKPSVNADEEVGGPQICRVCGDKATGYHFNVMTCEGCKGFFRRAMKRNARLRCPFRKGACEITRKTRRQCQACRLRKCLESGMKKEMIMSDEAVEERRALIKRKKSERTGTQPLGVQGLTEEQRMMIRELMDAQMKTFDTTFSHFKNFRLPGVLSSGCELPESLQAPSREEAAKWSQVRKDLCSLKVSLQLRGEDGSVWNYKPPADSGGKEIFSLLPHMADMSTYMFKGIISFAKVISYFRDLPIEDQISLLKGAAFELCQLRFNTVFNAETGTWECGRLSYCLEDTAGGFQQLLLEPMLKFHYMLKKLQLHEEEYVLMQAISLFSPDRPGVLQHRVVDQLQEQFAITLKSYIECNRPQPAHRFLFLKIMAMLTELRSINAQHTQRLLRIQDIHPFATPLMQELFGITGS
Sequence of Retinoic acid receptor alpha (Homo sapiens) (P10276 whole entry, looked up, the tested form may be a part): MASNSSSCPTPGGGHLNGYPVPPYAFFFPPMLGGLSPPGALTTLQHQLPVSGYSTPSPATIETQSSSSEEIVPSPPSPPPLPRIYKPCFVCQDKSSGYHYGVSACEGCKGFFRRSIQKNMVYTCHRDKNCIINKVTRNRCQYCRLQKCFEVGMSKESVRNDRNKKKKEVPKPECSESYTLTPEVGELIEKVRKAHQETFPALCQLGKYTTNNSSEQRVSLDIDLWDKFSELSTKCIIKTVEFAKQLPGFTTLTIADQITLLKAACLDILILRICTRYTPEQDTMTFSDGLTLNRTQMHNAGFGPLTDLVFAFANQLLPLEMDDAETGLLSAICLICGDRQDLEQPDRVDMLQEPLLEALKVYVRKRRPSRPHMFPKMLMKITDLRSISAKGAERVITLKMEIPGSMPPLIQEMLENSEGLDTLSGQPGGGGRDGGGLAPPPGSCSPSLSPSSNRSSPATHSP
Sequence of human Peroxisome Proliferator-activated Receptor alpha (PPARa), PPARA (gene 5465) (Q07869 whole entry, looked up, the tested form may be a part): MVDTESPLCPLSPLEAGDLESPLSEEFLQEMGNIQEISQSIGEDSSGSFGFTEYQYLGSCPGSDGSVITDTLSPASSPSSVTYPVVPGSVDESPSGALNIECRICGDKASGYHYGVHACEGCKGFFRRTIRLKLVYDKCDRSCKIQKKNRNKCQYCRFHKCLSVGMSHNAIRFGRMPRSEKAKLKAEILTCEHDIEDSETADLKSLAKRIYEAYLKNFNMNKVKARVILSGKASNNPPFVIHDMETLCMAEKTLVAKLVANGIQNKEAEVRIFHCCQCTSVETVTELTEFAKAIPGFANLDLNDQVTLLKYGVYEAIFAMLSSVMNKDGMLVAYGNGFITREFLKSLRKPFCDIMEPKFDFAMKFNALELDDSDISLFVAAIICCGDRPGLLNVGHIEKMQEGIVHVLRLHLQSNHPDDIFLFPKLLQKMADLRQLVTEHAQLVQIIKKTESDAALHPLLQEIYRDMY

Turning to `CCCCCCCOC(=O)c1ccccc1C(=O)OCCCCCCC`, the result in assay [1], in [2], in [3], in assay [4], in assay [5] and in assay [6] was inactive. The outcome in assay [7], in [8], in [9], in [10], in [11] and in [12] was inactive. For the same compound, the outcome in assay [13] and in [16] was inactive. Moreover, the concentration at half-maximal activity (AC50) is 10.8 µM (active) in assay [14] and 6.29 µM (active) in [15].

Turning to `CC(C)(C)c1ccc(OC2CCCCC2O)cc1` (centres undefined), the compound was classed as inactive in assay [1], in assay [2], in assay [3], in assay [4], in assay [6] and in assay [11]. Also, the result in assay [17] and in [18] was inactive. The concentration at half-maximal activity (AC50) in [5] was 20.5 µM (active); in assay [14], 28.4 µM (active); in [15], 2.96 µM (active).

As for `OCC(F)(F)C(F)(F)C(F)(F)C(F)(F)C(F)(F)C(F)F`, the outcome in assay [1], in [2], in [3], in assay [4], in [5] and in assay [19] was inactive. In addition, the compound was called inactive in [6], in assay [7], in assay [8], in [20], in assay [9] and in [11]. The outcome in assay [12], in assay [17], in assay [18], in assay [13], in assay [14] and in [15] was inactive.

Turning to `FC(F)(F)C(F)(F)CNCC(F)(F)C(F)(F)F`, the compound was classed as inactive in [1], in assay [2], in assay [3], in assay [4], in assay [5] and in assay [19]. Further, the outcome in assay [6], in [7], in assay [8], in assay [20], in assay [9] and in [11] was inactive. The outcome in assay [12], in assay [13], in assay [14], in assay [15] and in assay [16] was inactive.

Take `O=C(OCCOCCOCCOC(=O)c1ccccc1)c1ccccc1`: the result in assay [1], in assay [2], in assay [3], in assay [4], in assay [5] and in [19] was inactive. The compound was called inactive in assay [17] and in assay [14].

Consider `CCCCCCC(C)OC(=O)CCCCC(=O)OC(C)CCCCCC` (centres undefined), for which the compound was called inactive in assay [1], in assay [2], in [3], in assay [4], in assay [5] and in assay [19]. The call in [6], in [7], in assay [8], in assay [9], in assay [11] and in assay [12] was inactive. Moreover, the result in [13], in [14] and in assay [15] was inactive.

As for `O=C(O)C(F)(F)C(F)(F)C(F)(F)C(F)(F)C(F)(F)C(F)(F)C(F)(F)C(F)(F)Cl`, the compound was called inactive in assay [1], in assay [2], in [3], in [4], in assay [5] and in assay [7]. The result in [8], in assay [9], in assay [11], in [12], in assay [15] and in [16] was inactive. Moreover, the concentration at half-maximal activity (AC50) in assay [5] was 12.7 µM (active); in [7], 54.4 µM (active); in [8] it was 44.9 µM (active); in assay [9] it was 49.9 µM (active); in assay [13], 53.2 µM (active) and 48.1 µM (active); in [14] it was 31.1 µM (active) and 34.1 µM (active). Further, the AC50 in [15] was 50 µM (active).
